Consider one sequence from article PMC7862700, “An all-to-all approach to the identification of sequence-specific readers for epigenetic DNA modifications on cytosine”.

Holding throughout (assay): DAPPL (digital affinity profiling via proximity ligation, sequencing); 10 mM Tris-HCl pH 7.5, 50 mM NaCl, 1 mM DTT, 4% glycerol, room temperature, 30 min; GST-TFs on glutathione beads, 16-mer random dsDNA library, 0.1% formaldehyde crosslink after washing; high values mean tight binding
In one experiment the target is T1, FEV (Homo sapiens, UniProt Q99581 1-238).
T1 sequence: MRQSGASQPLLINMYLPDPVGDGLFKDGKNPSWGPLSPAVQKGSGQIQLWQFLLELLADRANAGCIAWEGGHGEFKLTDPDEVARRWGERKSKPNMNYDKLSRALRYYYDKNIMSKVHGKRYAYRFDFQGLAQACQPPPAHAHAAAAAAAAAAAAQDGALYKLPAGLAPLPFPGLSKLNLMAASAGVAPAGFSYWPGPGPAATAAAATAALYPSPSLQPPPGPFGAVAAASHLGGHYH
As to conditions: protein: recombinant; tags: N-terminal GST; dsDNA, one strand shown. The method in brief:
(§1)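 Yeast served to express human transcription factors as GST fusions, which were then captured on glutathione beads and labelled with DNA barcodes. Pooled with a tag-only sample, they were incubated with 200 nmole of a 16-mer random double-stranded DNA library for 30 min at room temperature in Tris/NaCl/DTT/glycerol buffer, washed, crosslinked with 0.1% formaldehyde, ligated by proximity, amplified by PCR and sequenced. Dividing each hexamer's read frequency for a factor by its frequency for the tag-only sample gives the binding signal.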

The target in the next experiment is ETV5 (Homo sapiens, UniProt P41161 1-510). The settings on record: protein: recombinant; tags: N-terminal GST; dsDNA, one strand shown. The method, boiled down: as §1
Sequence of ETV5 (P41161 whole entry): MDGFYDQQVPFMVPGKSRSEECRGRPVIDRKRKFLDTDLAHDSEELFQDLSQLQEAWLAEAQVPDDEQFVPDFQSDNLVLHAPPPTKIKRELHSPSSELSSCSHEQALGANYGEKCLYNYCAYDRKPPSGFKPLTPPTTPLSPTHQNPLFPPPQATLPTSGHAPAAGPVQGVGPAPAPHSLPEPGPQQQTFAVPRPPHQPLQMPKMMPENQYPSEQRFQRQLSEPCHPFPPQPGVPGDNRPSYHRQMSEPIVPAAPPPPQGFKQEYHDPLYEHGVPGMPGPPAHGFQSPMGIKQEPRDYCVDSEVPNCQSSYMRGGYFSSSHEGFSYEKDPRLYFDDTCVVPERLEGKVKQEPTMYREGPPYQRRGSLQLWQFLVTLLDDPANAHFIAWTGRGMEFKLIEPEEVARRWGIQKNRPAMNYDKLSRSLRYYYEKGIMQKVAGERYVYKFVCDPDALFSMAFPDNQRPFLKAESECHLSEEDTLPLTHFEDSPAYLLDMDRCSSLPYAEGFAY
The target of another experiment is HSF1 (Homo sapiens, UniProt Q00613 1-529). As to conditions: protein: recombinant; tags: N-terminal GST; chain copies: 3; dsDNA, one strand shown. The method, boiled down:
as §1

The next experiment concerns the target T2, SPIC (Homo sapiens, UniProt Q8N5J4 1-248).
T2 sequence: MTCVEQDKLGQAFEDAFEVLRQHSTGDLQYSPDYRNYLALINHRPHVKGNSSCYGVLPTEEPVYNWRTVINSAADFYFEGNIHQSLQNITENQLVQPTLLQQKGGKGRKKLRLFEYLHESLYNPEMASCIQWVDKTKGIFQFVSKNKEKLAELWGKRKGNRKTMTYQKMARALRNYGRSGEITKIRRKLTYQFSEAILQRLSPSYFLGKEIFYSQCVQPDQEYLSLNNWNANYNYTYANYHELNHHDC
The settings on record: protein: recombinant; tags: N-terminal GST; dsDNA, one strand shown. The method, boiled down:
as §1

The next experiment has as its target ELF4 (Homo sapiens, UniProt Q99607 1-663). The settings on record: protein: recombinant; tags: N-terminal GST; dsDNA, one strand shown. The method, boiled down:
as §1

The next experiment has as its target T3, ELK4 (Homo sapiens, UniProt P28324-2 1-405).
T3 sequence: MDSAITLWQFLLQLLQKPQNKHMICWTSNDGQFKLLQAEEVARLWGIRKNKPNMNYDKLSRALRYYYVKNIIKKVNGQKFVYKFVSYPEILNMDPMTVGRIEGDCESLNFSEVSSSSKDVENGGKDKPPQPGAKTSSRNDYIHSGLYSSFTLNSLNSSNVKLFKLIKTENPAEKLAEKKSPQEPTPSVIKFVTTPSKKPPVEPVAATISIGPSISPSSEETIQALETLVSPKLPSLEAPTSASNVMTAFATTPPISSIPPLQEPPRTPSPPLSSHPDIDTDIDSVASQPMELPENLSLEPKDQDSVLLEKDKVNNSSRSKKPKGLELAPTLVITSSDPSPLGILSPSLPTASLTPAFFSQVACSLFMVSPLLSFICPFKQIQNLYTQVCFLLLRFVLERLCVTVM
As to conditions: protein: recombinant; tags: N-terminal GST; dsDNA, one strand shown. The method, boiled down: as §1

The target of a further experiment is T4, ETV2 (Homo sapiens, UniProt O00321 1-342).
T4 sequence: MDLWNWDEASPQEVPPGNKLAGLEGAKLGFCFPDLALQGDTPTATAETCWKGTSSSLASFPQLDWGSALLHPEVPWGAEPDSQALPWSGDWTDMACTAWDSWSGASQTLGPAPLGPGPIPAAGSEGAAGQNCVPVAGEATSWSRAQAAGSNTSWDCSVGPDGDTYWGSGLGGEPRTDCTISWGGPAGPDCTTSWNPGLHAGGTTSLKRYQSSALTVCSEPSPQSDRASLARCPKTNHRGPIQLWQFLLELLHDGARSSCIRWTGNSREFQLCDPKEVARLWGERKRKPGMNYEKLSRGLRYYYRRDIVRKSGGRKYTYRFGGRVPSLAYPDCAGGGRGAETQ
The settings on record: protein: recombinant; tags: N-terminal GST; dsDNA, one strand shown. The method, boiled down:
as §1

In a further experiment the target is T5, ELF3 (Homo sapiens, UniProt P78545 1-371).
T5 sequence: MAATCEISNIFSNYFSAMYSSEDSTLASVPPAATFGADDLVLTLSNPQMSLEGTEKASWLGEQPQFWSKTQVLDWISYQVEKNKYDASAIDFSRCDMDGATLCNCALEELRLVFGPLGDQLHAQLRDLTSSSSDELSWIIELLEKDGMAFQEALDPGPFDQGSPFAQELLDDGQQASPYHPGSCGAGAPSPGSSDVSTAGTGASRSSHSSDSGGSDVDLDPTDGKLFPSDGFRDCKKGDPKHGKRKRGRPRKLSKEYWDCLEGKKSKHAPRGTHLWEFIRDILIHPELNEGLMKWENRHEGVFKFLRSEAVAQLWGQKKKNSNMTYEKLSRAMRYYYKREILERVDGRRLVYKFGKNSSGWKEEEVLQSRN
As to conditions: protein: recombinant; tags: N-terminal GST; dsDNA, one strand shown. The method, boiled down: as §1

A further experiment addresses CRX (Homo sapiens, UniProt O43186 1-299). The settings on record: protein: recombinant; tags: N-terminal GST; dsDNA, one strand shown. The method in brief:
as §1

Another experiment deals with ETV1 (Homo sapiens, UniProt P50549 1-477). The settings on record: protein: recombinant; tags: N-terminal GST; dsDNA, one strand shown. The method in brief:
as §1

For another experiment, the target named is T6, ERF (Homo sapiens, UniProt P50548 1-548).
T6 sequence: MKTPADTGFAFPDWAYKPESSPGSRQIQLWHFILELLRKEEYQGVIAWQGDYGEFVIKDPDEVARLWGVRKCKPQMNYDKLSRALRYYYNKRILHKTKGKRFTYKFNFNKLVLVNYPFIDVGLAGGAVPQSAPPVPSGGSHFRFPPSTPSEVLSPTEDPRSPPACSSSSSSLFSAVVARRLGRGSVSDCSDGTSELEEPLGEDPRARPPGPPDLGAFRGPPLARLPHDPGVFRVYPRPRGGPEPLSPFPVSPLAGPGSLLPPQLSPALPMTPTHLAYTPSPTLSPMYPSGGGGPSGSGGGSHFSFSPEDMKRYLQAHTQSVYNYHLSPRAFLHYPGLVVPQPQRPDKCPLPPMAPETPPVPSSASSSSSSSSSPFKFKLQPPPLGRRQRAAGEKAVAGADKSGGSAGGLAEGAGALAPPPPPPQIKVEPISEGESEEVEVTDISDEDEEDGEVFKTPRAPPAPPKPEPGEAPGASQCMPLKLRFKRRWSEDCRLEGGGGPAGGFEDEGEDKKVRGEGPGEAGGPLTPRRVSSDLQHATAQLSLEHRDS
The settings on record: protein: recombinant; tags: N-terminal GST; dsDNA, one strand shown. The method, boiled down:
as §1

Another experiment deals with T7, ETV3L (Homo sapiens, UniProt Q6ZN32 1-361).
T7 sequence: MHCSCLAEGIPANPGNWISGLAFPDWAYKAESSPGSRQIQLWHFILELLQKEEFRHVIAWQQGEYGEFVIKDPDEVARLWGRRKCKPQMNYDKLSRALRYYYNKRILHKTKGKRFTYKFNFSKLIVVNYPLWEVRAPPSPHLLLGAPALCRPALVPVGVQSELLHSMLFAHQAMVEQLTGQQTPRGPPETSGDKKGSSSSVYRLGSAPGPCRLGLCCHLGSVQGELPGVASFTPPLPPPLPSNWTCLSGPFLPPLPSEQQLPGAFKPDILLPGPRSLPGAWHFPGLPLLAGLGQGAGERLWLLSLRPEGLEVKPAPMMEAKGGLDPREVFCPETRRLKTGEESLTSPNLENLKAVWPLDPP
As to conditions: protein: recombinant; tags: N-terminal GST; dsDNA, one strand shown. The method in brief: as §1

The target of another experiment is T8, ETS2 (Homo sapiens, UniProt P15036 1-469).
T8 sequence: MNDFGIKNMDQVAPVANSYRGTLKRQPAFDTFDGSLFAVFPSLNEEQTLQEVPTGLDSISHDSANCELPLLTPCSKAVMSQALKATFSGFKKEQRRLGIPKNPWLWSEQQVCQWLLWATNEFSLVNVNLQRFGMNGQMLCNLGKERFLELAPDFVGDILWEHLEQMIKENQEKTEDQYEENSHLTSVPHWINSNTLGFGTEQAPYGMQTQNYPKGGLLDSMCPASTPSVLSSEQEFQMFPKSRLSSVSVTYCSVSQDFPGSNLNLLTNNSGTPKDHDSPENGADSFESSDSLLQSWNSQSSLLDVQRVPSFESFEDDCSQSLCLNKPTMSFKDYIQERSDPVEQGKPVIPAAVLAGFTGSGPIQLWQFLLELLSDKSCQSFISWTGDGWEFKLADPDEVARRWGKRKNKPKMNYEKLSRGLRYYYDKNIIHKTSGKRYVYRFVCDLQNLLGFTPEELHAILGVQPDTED
As to conditions: protein: recombinant; tags: N-terminal GST; dsDNA, one strand shown. The method, boiled down: as §1

A further experiment addresses T9, SPDEF (Homo sapiens, UniProt O95238 1-335).
T9 sequence: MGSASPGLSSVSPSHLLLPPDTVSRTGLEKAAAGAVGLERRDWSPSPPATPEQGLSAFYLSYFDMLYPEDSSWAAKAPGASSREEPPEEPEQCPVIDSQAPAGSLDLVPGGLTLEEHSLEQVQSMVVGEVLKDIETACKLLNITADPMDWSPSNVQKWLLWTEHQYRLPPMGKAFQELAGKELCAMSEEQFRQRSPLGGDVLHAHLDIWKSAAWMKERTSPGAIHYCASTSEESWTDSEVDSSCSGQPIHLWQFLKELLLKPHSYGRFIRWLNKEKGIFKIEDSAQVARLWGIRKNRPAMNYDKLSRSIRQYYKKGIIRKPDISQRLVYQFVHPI
The settings on record: protein: recombinant; tags: N-terminal GST; dsDNA, one strand shown. The method in brief: as §1

The target of a further experiment is T10, ETV7 (Homo sapiens, UniProt Q9Y603 1-341).
T10 sequence: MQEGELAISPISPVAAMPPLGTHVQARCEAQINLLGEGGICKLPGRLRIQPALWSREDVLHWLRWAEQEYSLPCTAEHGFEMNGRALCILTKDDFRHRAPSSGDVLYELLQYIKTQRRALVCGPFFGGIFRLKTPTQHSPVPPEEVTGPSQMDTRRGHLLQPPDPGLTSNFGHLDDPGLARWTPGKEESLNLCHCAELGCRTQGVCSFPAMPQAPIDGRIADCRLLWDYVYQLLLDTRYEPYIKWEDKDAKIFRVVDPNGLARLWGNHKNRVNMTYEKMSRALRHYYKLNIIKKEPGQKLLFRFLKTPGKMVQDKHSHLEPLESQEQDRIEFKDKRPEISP
As to conditions: protein: recombinant; tags: N-terminal GST; dsDNA, one strand shown. The method, boiled down: as §1

Another experiment concerns the target T11, ELF5 (Homo sapiens, UniProt Q9UKW6-2 1-255).
T11 sequence: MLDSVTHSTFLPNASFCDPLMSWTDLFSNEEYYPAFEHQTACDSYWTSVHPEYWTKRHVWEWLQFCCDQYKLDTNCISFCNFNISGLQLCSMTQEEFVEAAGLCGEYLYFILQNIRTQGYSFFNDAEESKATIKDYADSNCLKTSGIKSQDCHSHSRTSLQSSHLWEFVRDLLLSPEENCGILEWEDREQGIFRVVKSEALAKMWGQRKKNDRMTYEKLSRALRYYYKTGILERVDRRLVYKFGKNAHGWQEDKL
The settings on record: protein: recombinant; tags: N-terminal GST; dsDNA, one strand shown. The method in brief:
as §1

In another experiment the target is T12, ETV3 (Homo sapiens, UniProt P41162-2 1-143).
T12 sequence: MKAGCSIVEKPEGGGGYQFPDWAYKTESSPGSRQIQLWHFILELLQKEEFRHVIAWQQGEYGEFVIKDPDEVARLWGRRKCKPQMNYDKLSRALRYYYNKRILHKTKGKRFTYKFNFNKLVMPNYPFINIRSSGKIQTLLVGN
The settings on record: protein: recombinant; tags: N-terminal GST; dsDNA, one strand shown. The method in brief: as §1

Another experiment deals with ETV6 (Homo sapiens, UniProt P41212 1-452). As to conditions: protein: recombinant; tags: N-terminal GST; dsDNA, one strand shown. The method in brief: as §1
Sequence of ETV6 (P41212 whole entry): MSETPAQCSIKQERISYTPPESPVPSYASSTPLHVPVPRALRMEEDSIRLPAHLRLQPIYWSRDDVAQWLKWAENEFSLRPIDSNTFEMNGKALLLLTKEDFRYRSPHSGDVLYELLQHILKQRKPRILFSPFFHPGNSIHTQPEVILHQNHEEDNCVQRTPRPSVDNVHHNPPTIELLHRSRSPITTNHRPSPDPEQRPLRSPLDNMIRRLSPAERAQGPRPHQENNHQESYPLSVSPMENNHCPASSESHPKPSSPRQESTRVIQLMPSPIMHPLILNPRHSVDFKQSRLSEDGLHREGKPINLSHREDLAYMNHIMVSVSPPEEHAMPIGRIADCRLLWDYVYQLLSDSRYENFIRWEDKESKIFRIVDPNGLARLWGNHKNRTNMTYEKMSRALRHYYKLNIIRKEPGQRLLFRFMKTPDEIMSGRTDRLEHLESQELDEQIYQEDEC

Sequence of CRX (O43186 whole entry): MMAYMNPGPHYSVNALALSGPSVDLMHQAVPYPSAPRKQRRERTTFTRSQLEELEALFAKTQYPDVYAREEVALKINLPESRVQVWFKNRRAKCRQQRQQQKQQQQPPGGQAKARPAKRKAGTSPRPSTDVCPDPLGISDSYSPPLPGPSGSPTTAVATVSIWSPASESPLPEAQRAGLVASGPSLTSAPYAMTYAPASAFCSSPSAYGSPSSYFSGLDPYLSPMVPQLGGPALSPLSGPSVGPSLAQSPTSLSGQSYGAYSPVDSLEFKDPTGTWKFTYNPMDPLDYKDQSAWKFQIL
Sequence of HSF1 (Q00613 whole entry): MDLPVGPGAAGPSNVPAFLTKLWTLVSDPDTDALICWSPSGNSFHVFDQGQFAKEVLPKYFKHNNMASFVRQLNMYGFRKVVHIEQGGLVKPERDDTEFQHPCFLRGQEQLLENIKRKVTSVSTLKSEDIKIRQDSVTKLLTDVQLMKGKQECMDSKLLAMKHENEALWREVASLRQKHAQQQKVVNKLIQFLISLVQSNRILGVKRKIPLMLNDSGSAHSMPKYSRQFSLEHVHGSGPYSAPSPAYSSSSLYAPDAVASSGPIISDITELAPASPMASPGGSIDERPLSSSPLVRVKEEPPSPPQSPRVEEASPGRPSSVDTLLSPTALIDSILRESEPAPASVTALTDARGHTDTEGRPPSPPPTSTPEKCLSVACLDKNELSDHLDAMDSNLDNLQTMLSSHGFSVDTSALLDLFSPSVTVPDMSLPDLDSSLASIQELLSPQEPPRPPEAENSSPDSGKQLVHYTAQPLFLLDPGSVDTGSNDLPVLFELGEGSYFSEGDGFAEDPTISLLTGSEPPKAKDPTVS
Sequence of ETV1 (P50549 whole entry): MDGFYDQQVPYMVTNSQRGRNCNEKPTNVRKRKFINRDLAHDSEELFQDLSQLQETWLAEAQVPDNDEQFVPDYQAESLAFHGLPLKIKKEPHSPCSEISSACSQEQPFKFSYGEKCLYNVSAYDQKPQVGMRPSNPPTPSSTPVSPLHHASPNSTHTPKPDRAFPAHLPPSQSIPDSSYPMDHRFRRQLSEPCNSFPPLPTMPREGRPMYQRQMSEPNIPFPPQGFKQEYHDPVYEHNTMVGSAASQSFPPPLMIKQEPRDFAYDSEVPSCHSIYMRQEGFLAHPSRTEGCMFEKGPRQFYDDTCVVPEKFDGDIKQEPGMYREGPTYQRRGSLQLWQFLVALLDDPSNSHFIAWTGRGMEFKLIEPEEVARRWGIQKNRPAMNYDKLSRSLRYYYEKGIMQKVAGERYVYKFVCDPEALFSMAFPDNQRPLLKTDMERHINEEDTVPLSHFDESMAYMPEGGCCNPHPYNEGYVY
Sequence of ELF4 (Q99607 whole entry): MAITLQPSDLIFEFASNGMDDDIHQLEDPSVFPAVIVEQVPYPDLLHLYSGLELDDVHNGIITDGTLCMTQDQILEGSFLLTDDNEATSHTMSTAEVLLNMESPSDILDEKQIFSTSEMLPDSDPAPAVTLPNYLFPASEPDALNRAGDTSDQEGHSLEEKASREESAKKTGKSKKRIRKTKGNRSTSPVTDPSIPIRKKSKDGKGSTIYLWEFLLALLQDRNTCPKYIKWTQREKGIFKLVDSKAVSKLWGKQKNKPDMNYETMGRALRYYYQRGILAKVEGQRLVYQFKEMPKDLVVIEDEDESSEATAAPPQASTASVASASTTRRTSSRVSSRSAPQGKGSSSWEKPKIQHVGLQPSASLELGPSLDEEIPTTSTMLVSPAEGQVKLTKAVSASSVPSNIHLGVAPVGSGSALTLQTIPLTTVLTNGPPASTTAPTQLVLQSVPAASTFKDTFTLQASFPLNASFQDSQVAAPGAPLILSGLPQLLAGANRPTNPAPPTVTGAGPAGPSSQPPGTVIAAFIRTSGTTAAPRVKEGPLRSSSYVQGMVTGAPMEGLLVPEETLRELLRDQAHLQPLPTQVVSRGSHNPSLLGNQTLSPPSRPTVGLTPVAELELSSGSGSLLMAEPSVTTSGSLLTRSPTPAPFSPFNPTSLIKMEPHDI

Take AATCAA: the binding signal with FEV is 1.19 fold enrichment (6-mer frequency, TF over GST control); with ETV5 it was 1.14 fold enrichment (6-mer frequency, TF over GST control); with HSF1, 1.13 fold enrichment (6-mer frequency, TF over GST control); with SPIC, 1.11 fold enrichment (6-mer frequency, TF over GST control); in the experiment with ELF4 it was 1.21 fold enrichment (6-mer frequency, TF over GST control); with ELK4, 1.18 fold enrichment (6-mer frequency, TF over GST control). Besides, the binding signal is 1.48 fold enrichment (6-mer frequency, TF over GST control) with ETV2; 1.24 fold enrichment (6-mer frequency, TF over GST control) with ELF3; 1.32 fold enrichment (6-mer frequency, TF over GST control) in the experiment with CRX; 1.19 fold enrichment (6-mer frequency, TF over GST control) with ETV1; 1.17 fold enrichment (6-mer frequency, TF over GST control) with ERF; 1.24 fold enrichment (6-mer frequency, TF over GST control) with ETV3L. Further, the binding signal with ETS2 was 1.18 fold enrichment (6-mer frequency, TF over GST control); in the experiment with SPDEF, 1.11 fold enrichment (6-mer frequency, TF over GST control); with ETV7 it was 1.16 fold enrichment (6-mer frequency, TF over GST control); in the experiment with ELF5, 1.16 fold enrichment (6-mer frequency, TF over GST control); in the experiment with ETV3, 1.2 fold enrichment (6-mer frequency, TF over GST control); with ETV6, 1.2 fold enrichment (6-mer frequency, TF over GST control).
